# Test results reported in the supplement of paper PMC8728848.
# Many of the other results were omitted from the sample, so the strongest signals are more common in it than they were.
# Tests used:
# Assay in all cases: glycan array binding signal (z-score within array); higher = stronger binding
# Conditions in all cases: glycan notation: IUPAC condensed, linker removed; mutation: R343V
# Fuc(a1-2)Gal(b1-4)Glc6S = target: Fuc(a1-2)Gal(b1-4)Glc6S
# How it was run: (§1)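 Glycan array data came from 3228 arrays in the Consortium for Functional Glycomics database, and only arrays with an available protein sequence were kept. Glycan names were put into IUPAC-condensed notation, and columns mapping to the same glycan were averaged. The binding signal is a within-array Z-score, averaged across arrays of one protein sequence run at different concentrations or buffers and across linkers. A negative Z-score can be read as non-binding.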
# [1] = target: Fuc(a1-2)Gal(b1-4)GlcNAc(b1-3)Gal(b1-4)GlcNAc
# How it was run: as §1
# [2] = target: Fuc(a1-2)Gal6S(b1-4)Glc6S
# How it was run: as §1
# [3] = target: Fuc(a1-2)[Gal(a1-3)]Gal(b1-4)GlcNAc
# How it was run: as §1
# [4] = target: Fuc(a1-2)[GalNAc(a1-3)]Gal(b1-3)GlcNAc
# How it was run: as §1
# Fuc(a1-3)GlcNAc = target: Fuc(a1-3)GlcNAc
# How it was run: as §1
# Gal(b1-3)Gal(b1-4)GlcNAc = target: Gal(b1-3)Gal(b1-4)GlcNAc
# How it was run: as §1
# [5] = target: Gal(b1-3)GalNAc(b1-4)Gal(b1-4)Glc
# How it was run: as §1
# [6] = target: Gal(b1-3)[Fuc(a1-4)]GlcNAc(b1-3)Gal(b1-4)[Fuc(a1-3)]GlcNAc
# How it was run: as §1
# [7] = target: Gal(b1-3)[Neu5Ac(a2-6)]GlcNAc(b1-6)Gal(b1-4)Glc
# How it was run: as §1
# [8] = target: Gal(b1-4)GlcNAc(b1-6)GalNAc
# How it was run: as §1
# Gal3S(b1-4)Glc6S = target: Gal3S(b1-4)Glc6S
# How it was run: as §1
# Gal3S6S(b1-4)GlcNAc6S = target: Gal3S6S(b1-4)GlcNAc6S
# How it was run: as §1
# GlcA(b1-6)Gal = target: GlcA(b1-6)Gal
# How it was run: as §1
# [9] = target: GlcNAc(b1-2)Man(a1-3)[GlcNAc(b1-2)Man(a1-6)]Man(b1-4)GlcNAc(b1-4)GlcNAc
# How it was run: as §1
# [10] = target: GlcNAc(b1-3)Gal(b1-3)GalNAc
# How it was run: as §1
# [11] = target: GlcNAc(b1-3)[GlcNAc(b1-4)][GlcNAc(b1-6)]GlcNAc
# How it was run: as §1
# [12] = target: GlcNAc(b1-4)Gal(b1-4)GlcNAc
# How it was run: as §1
# [13] = target: GlcNAc(b1-4)[GlcNAc(b1-6)]GalNAc
# How it was run: as §1
# Kdn(a2-3)Gal(b1-3)GlcNAc = target: Kdn(a2-3)Gal(b1-3)GlcNAc
# How it was run: as §1
# [14] = target: Man(a1-2)Man(a1-3)[Man(a1-6)]Man(a1-6)[Man(a1-2)Man(a1-3)]Man(b1-4)GlcNAc(b1-4)GlcNAc
# How it was run: as §1
# [15] = target: Man(a1-3)[Man(a1-6)]Man(a1-6)[Man(a1-2)Man(a1-3)]Man(b1-4)GlcNAc(b1-4)GlcNAc
# How it was run: as §1
# [16] = target: Man(a1-3)[Man(a1-6)]Man(a1-6)[Man(a1-3)]Man(b1-4)GlcNAc(b1-4)GlcNAc
# How it was run: as §1
# [17] = target: Neu5Ac(a2-3)Gal(b1-4)GlcNAc(b1-3)Gal(b1-3)GlcNAc
# How it was run: as §1
# [18] = target: Neu5Ac(a2-6)Gal(b1-4)GlcNAc6S
# How it was run: as §1
# [19] = target: Neu5Ac(a2-8)Neu5Ac(a2-3)Gal(b1-4)Glc
# How it was run: as §1
# [20] = target: Neu5Ac(a2-8)Neu5Ac(a2-8)Neu5Ac(a2-3)Gal(b1-4)Glc
# How it was run: as §1
binder,measurement,setting,value
Surfactant Protein D (Human); Neck + Carbohydrate Recognition Domain (NCRD) (Homo sapiens) (protein) MLLFLLSALVLLTQPLGYLEAEMKTYSHRTMPSACTLVMCSSVESGLPGRDRDGREGPRGEKGDPGLPGAAGQAGMPGQAGPVGPKGDNGSVGEPGPKGDTGPSGPPGPPGVPGPAGREGALGKQGNIGPQGKPGPKGEAGPKGEVGAPGMQGSAGARGLAGPKGERGVPGERGVPGNTGAAGSAGAMGPQGSPGARGPPGLKGDKGIPGDKGAKGESGLPDVASLRQQVEALQGQVQHLQAAFSQYKKVELFPNGQSVGEKIFKTAQFVKPFTEAQLLCTQAGGQLASPRSAAENAALQQLVVAKNEAAFLSMTDSKTEGKFTYPTGESLVYSNWAPGEPNDDGGSEDCVEIFTNGKWNDVACGEKRLVVCEF,glycan array binding signal (z-score),Fuc(a1-2)Gal(b1-4)Glc6S,-0.514
same,glycan array binding signal (z-score),[1],1.5
same,glycan array binding signal (z-score),[2],-0.304
same,glycan array binding signal (z-score),[3],-0.508
same,glycan array binding signal (z-score),[4],-0.559
same,glycan array binding signal (z-score),Fuc(a1-3)GlcNAc,3.11
same,glycan array binding signal (z-score),Gal(b1-3)Gal(b1-4)GlcNAc,-0.562
same,glycan array binding signal (z-score),[5],-0.463
same,glycan array binding signal (z-score),[6],2.11
same,glycan array binding signal (z-score),[7],-0.498
same,glycan array binding signal (z-score),[8],-0.546
same,glycan array binding signal (z-score),Gal3S(b1-4)Glc6S,-0.317
same,glycan array binding signal (z-score),Gal3S6S(b1-4)GlcNAc6S,-0.189
same,glycan array binding signal (z-score),GlcA(b1-6)Gal,-0.463
same,glycan array binding signal (z-score),[9],3.08
same,glycan array binding signal (z-score),[10],1.72
same,glycan array binding signal (z-score),[11],3.11
same,glycan array binding signal (z-score),[12],3.13
same,glycan array binding signal (z-score),[13],2.16
same,glycan array binding signal (z-score),Kdn(a2-3)Gal(b1-3)GlcNAc,-0.504
same,glycan array binding signal (z-score),[14],2.61
same,glycan array binding signal (z-score),[15],3.01
same,glycan array binding signal (z-score),[16],3.27
same,glycan array binding signal (z-score),[17],-0.489
same,glycan array binding signal (z-score),[18],-0.319
same,glycan array binding signal (z-score),[19],-0.47
same,glycan array binding signal (z-score),[20],-0.49
